The whole screen tested about 3,600 compounds, of which about 900 (25%) were called active. Not all results are given here. Results with a measured potency or affinity are listed apart. Values without a mark were called inactive. How the calls were made is not given here.
molecular target: Protein Tat (Human immunodeficiency virus type 1 group M subtype B (isolate HXB2)) (UniProt P04608); experiment: inhibitors of Tat binding to TAR RNA, dose response, counter-screen for Vif-APOBEC3G degradation inhibitor project, biochemical, fluorescence polarization, FAM-labeled TAR RNA (AID 1117361); details: outcome: dose series up to 100 µM unless noted; series mostly up to 100 µM; inhibition: at the top concentration

| Structure (SMILES) | inhibition [%] | outcome |
| --- | --- | --- |
| CCc1cc(C=NC2CCCCC2)c(O)s1 | 18.2 | – |
| CN(C)NC(=S)NC1CCS(=O)(=O)C1 (stereo not drawn) | – | inactive |
| CCCOc1ccc2[nH]cc(C(=O)O)c(=O)c2c1 | 1.35 | – |
| Cc1ccc(Oc2ccc(/C=N/O)cn2)cc1 | – | inactive |
| O=S(=O)(Nc1ccc2c(c1)nc1n2CCN(Cc2ccccc2)C1)c1ccc(Cl)cc1 | 13.6 | – |
| COCCCNc1nc2c(c(=O)n(C)c(=O)n2C)n1Cc1cccc(OC)c1 | 4.77 | – |
| CCCCc1c(C)nc2ccc(Br)cc2c1SCCC#N | – | inactive |
| COc1cc2ccccc2nn1 | 8.25 | – |
| COc1ccc(C)cc1Nc1c2c(nc3ccccc13)CCC2 | – | inactive |
| CC(=O)Nc1nonc1NC(=O)CSC1=NCCS1 | 2.7 | – |
| CNC(=O)CN1C(=O)NC2(CCc3ccccc32)C1=O (stereo not drawn) | 7.43 | – |
| O=C(CSc1nnc(CN2CCOCC2)n1-c1ccccc1)Nc1ccc(Cl)cc1 | – | inactive |
| CC1(C)CC(=O)C2=C(C1)N(Cc1cccnc1)C(=O)C2(NC(=O)C1CC1)C(F)(F)F (stereo not drawn) | 17.7 | – |
| Cc1cc(C)cc(N(CCC#N)C(=O)CSc2nc3nc(C)cc(C)n3n2)c1 | – | inactive |
| O=C(Nc1ccc(C(=O)N2CCOCC2)cc1)c1ccccc1[N+](=O)[O-] | – | inactive |
| Cc1c(C(=O)Nc2cccc([N+](=O)[O-])c2)csc1-c1ccccc1 | – | inactive |
| O=C(C1CCN(S(=O)(=O)N2CCOCC2)CC1)N1CCN(Cc2ccc3c(c2)OCO3)CC1 | 2.03 | – |
| CN(CCO)CC(O)CN(c1ccccc1)c1ccccc1 (stereo not drawn) | – | inactive |
| CCOC(=O)c1c(Nc2ccccc2N)cc(C)nc1C | 14.2 | – |
| COC(=O)c1c[nH]n2c(=O)c(Cc3ccc(F)cc3Cl)c(C)nc12 | 6.14 | – |
| O=C(CCc1nc(-c2ccccc2F)no1)NC1CCCCCC1 | – | inactive |
| CCOc1ccc(N(CC(=O)Nc2ccccc2C(=O)NCc2ccco2)S(C)(=O)=O)cc1 | – | inactive |
| CC1CN(Cc2cc(=O)[nH]c(C3CC3)n2)CC(C)O1 (stereo not drawn) | – | inactive |

| Structure (SMILES) | inhibition [%] | outcome |
| --- | --- | --- |
| Cn1c(Cn2c(=O)sc3ccccc32)nnc1SCC(=O)NCc1ccc(F)cc1 | 2.05 | – |
| Cc1cc(=O)oc2cc(OCC(=O)NCc3cccnc3)ccc12 | 2.73 | – |
| Fc1cc(F)cc(NC(=S)NCCCN2CCOCC2)c1 | 4.12 | – |
| COC(=O)c1ccccc1NC(=O)c1noc2c1CCC2 | 12.4 | – |
| COc1ccccc1NC(=O)CSc1nnc(C)n1CCc1ccccc1 | – | inactive |
| COc1ccc(C2CC(c3cccs3)n3nc(N)nc3N2)cc1 (stereo not drawn) | 4.09 | – |
| Cc1ccc(C2CC(c3cccc(Cl)c3)n3nc(N)nc3N2)cc1 (stereo not drawn) | 0.68 | – |
| COc1cc(CNCCc2ccccc2F)ccc1OCc1ccc(Cl)nc1 | 2.73 | – |
| CCOc1cc(C)nc(NCCc2ccc(OC)c(OC)c2)n1 | 2.03 | – |
| Cc1ccc(NC(=O)C(C)NC(=O)OCc2ccccc2)cc1C (stereo not drawn) | – | inactive |
| Cc1cc(=O)[nH]c2c1c(C)nn2C1CCCCC1 | – | inactive |
| O=C(CC1SCCNC1=O)Nc1ccc(Cl)cc1 (stereo not drawn) | – | inactive |
| Fc1cccc(-c2cc3nc4c(c(NCc5ccco5)n3n2)CCCC4)c1 | 13 | – |
| CSc1nc(NCCCO)c2c3c(sc2n1)CN(C)CC3 | 1.65 | – |
| CCC1=NN2C(=N)/C(=C\c3cccn3-c3cccc(Cl)c3)C(=O)N=C2S1 | 1.65 | – |
| COc1ccc(NC2CS(=O)(=O)CC2NCc2ccco2)cc1 (stereo not drawn) | 6.82 | – |
| COc1cccc(S(=O)(=O)N2CCN(c3ccccc3F)CC2)c1 | 4.05 | – |
| COc1ccccc1CNC(=O)COC(=O)c1ccc(NC(N)=O)cc1 | 8.11 | – |
| O=S(=O)(NCc1ccc2c(c1)OCO2)c1cccc(S(=O)(=O)N2CCOCC2)c1 | – | inactive |
| COCCN1Cc2cccc(C(=O)NCc3ccccn3)c2C1=O | 7.43 | – |
| Cc1cccc(N2CCN(CC(O)COc3ccc(Cl)cc3)CC2)c1 (stereo not drawn) | – | inactive |
| COCC(=O)NC1CCN(CC(=O)Nc2ccc(OC)cc2[N+](=O)[O-])CC1 | – | inactive |
| CC(=O)NS(=O)(=O)c1cccnc1Nc1cccc(Cl)c1 | 2.03 | – |

| Structure (SMILES) | inhibition [%] | outcome |
| --- | --- | --- |
| CCc1nnc(NC(=O)c2ccc3c(c2)C(=O)N(C(C)(C)C)C3=O)s1 | – | inactive |
| N#Cc1cccc(Oc2ccc(S(=O)(=O)N3CCCC3)cn2)c1 | – | inactive |
| NC(=O)C1CCCN(CC(=O)Nc2ccccc2C(=O)NC2CC2)C1 (stereo not drawn) | 4.12 | – |
| COC(=O)Cc1cc(=O)n(-c2nc3ccccc3[nH]2)[nH]1 | 4.34 | – |
| Cc1cccc(N(CC(=O)N/N=C/c2ccc(OCC(=O)NCc3ccco3)cc2)S(C)(=O)=O)c1C | – | inactive |
| CCn1c(CNc2ccc(C)cc2)nnc1SCC(=O)NCc1ccccc1 | 8.11 | – |
| CCc1ccc(CNCc2cccnc2)cc1 | 3.38 | – |
| Cc1ccc(CNC(=O)COc2ccc3c(c2)CCC3)cc1 | 20.6 | – |
| COc1ccc(OC)c(-c2cc(C(=O)NCc3cccs3)no2)c1 | 2.05 | – |
| CC1(C)Oc2ccc(C(=O)NC3CCCC3)cc2N(CC(=O)N2CCOCC2)C1=O | – | inactive |
| COc1cc(SC)ccc1C(=O)Nc1c(C)cccc1C | – | inactive |
| CC(Oc1ccc(Cl)cc1)C(=O)Nc1ncccn1 (stereo not drawn) | – | inactive |
| N[C@@H](Cc1c[nH]c2ccccc12)C(=O)O | 1.65 | – |
| O=C(CCc1c[nH]c2ccccc12)NC1CC1 | – | inactive |
| Cc1cccc(C)c1N1C(=O)C2ON(c3ccccc3)C(c3ccncc3)C2C1=O (stereo not drawn) | 9.46 | – |
| O=C(Nc1cnn(Cc2c(Cl)cccc2Cl)c1)c1ccc([N+](=O)[O-])cc1 | 4.73 | – |
| Cc1nn(CC(=O)NCc2ccccc2Cl)c(C)c1[N+](=O)[O-] | 8.11 | – |
| Cc1sc2ncnc(OCC(=O)N3CCN(S(=O)(=O)c4ccc(Cl)cc4)CC3)c2c1C | – | inactive |
| CC(C)c1nc2sc3c(NCc4ccco4)ncnc3c2c2c1COC(C)(C)C2 | 3.41 | – |
| CCCC(=O)NC1=C(Cl)C(=O)c2ccccc2C1=O | – | inactive |
| CCC(=O)Nc1cc2c(cc1C(=O)CC)OCCO2 | – | inactive |
| Cc1ccc(S(=O)(=O)Nc2ccc3nc(C)sc3c2)cc1 | 0.68 | – |
| CC(=O)N1CCN(c2ccc(NCc3ccc4c(c3)OCO4)cc2)CC1 | 28.6 | – |

| Structure (SMILES) | inhibition [%] | outcome |
| --- | --- | --- |
| COc1ccc(N2CCN(C(=O)COc3ccccc3)CC2)cc1 | 2.05 | – |
| CCN1CCN(c2ccc(NC(=O)Cc3ccccc3)cc2)CC1 | – | inactive |
| CCOc1ccc(S(=O)(=O)Nc2ccc(S(=O)(=O)N3CCCCC3)cc2)cc1 | – | inactive |
| Cc1snc(S(=O)(=O)Cc2ccccc2Cl)c1C#N | 1.35 | – |
| COc1ccc(/C=C/CN2CCN(Cc3ccccc3)C(CCO)C2)cc1 (stereo not drawn) | – | inactive |
| CSc1ccccc1NC(=O)c1noc2c1CCC2 | – | inactive |
| CCCCS(=O)(=O)N1CCCC(C(=O)N2CCOCC2)C1 (stereo not drawn) | 12.4 | – |
| COc1ccc(C2CC(O)(c3ccccc3)Oc3c(C)ccc(C)c32)cc1 (stereo not drawn) | – | inactive |
| Cn1c2ccccc2c2ccc3c(c21)C(=O)C=CC3=O | 4.34 | – |
| Cc1ccc(CN(C(=O)Cn2nnc3ccccc32)C(C(=O)NCc2ccco2)c2cccs2)cc1 (stereo not drawn) | 8.78 | – |
| CCOc1cc(C(C(=O)NCC2CCCO2)N(C(=O)Cn2nnc3ccccc32)c2cccc(OC)c2)ccc1O (stereo not drawn) | – | inactive |
| CCCCn1c(SCC(=O)Nc2ccc3c(c2)OCCO3)nnc1C(CC)N(C)C (stereo not drawn) | – | inactive |
| C/C(=N\Nc1ccc2nncn2n1)c1ccc(Br)s1 | 1.65 | – |
| COc1cc(Cc2cnc(N)nc2N)cc(OC)c1OC | – | inactive |
| O=C1C(C=NC2CC2)=C(O)c2ccccc21 | 6.76 | – |
| O=C(CN1CCN(CC(=O)Nc2ccc3c(c2)OCO3)CC1)Nc1ccc(F)cc1 | 2.73 | – |
| COc1ccc(Cl)cc1N(CC(=O)Nc1ccc2c(c1)OCCO2)S(C)(=O)=O | 5.41 | – |
| CCn1c(=O)c2cc(C(=O)N(C)c3ccccc3F)sc2c2ccccc21 | – | inactive |
| CCOC(=O)N1CCC(NC(=O)C2CCN(c3nc(-c4ccc(OC)cc4)no3)CC2)CC1 | 4.77 | – |
| O=C(OCC(=O)N1CCN(C(=O)c2ccco2)CC1)c1cc(-c2ccco2)nc2ccccc12 | 27.7 | – |
| CCOC(=O)C1CCCN(Cc2ccc(O)c(OC)c2)C1 (stereo not drawn) | 3.38 | – |
| CCOC(=O)C1CCCN(C(=O)c2c(-c3ccccc3Cl)noc2C)C1 (stereo not drawn) | 5.41 | – |
| Cc1oc(-c2ccccc2)nc1C(=O)OCC(=O)NCc1ccc(F)cc1 | 27.1 | – |

| Structure (SMILES) | inhibition [%] | outcome |
| --- | --- | --- |
| O=C(CCCc1c[nH]c2ccccc12)NCc1ccc2c(c1)OCO2 | – | inactive |
| Cc1cc(C(=O)OC2CCOC2=O)c2ccccc2n1 (stereo not drawn) | 4.05 | – |
| CC(C)Oc1ccc(C(=O)N(Cc2ccco2)C2CCS(=O)(=O)C2)cc1 (stereo not drawn) | 2.34 | – |
| CS(=O)(=O)N(CC(=O)NCc1ccc2c(c1)OCO2)Cc1ccccc1 | – | inactive |
| O=C(CSc1nnc2n(C3CCCCC3)c(=O)c3ccccc3n12)OC1CCCCC1 | – | inactive |
| Cc1cc(Cl)c(S(=O)(=O)NCc2cccnc2)cc1OCC(=O)NC1CCCCC1 | – | inactive |
| O=S(=O)(c1cccs1)n1nnc2ccccc21 | – | inactive |
| COc1cc(-c2nnc(SCc3cc(=O)oc4cc(O)c(O)cc34)o2)cc(OC)c1OC | 1.67 | – |
| C=C(c1ccc(OCCO)cc1)c1ccc(OCCO)cc1 | 12.8 | – |
| CC(=O)N1CCN(c2ccc(NC(=O)COc3ccc(Cl)cc3Cl)cc2)CC1 | 8.87 | – |
| Cc1nc2ccc(NS(=O)(=O)c3ccc(F)cc3F)cc2s1 | – | inactive |
| CC1(C)C/C(=C(/C#N)C(N)=O)CCO1 | 8.11 | – |
| COc1cc2c(cc1OC)C(C(=O)O)C(c1cc(Br)c(O)c(OC)c1)N(C)C2=O (stereo not drawn) | 0.68 | – |
| Cc1sc2ncnc(OCC(=O)NCC3CCCO3)c2c1C (stereo not drawn) | 10.1 | – |
| CN(Cc1ccccc1)C(=O)C1CCCN1S(=O)(=O)c1ccc2c(c1)n(C)c(=O)c(=O)n2C (stereo not drawn) | – | inactive |
| O=C(NCCSCc1ccccc1)c1ccc(C2SCC(=O)N2Cc2ccccc2)cc1 (stereo not drawn) | – | inactive |
| CCCn1nc(Oc2nc(SC)nc(N(C)C)n2)ccc1=O | – | inactive |
| O=C(Nn1cnnc1)c1cc(-c2cccc(Br)c2)nc2ccccc12 | – | inactive |
| COc1ccc2nc(-c3ccccc3)cc(C(=O)OCC(=O)N3CC(C)OC(C)C3)c2c1 (stereo not drawn) | – | inactive |
| CC(C)OP(=O)(OC(C)C)C(O)c1ccc(N(C)C)cc1 (stereo not drawn) | 7.42 | – |
| Cc1oc(/N=C/c2cccc3ccccc23)c(C#N)c1C | 3.67 | – |
